# High-throughput results as filed in PubChem.
# DT40 TDP1 CPT – qHTS for Inhibitors of human tyrosyl-DNA phosphodiesterase 1 (TDP1): qHTS in cells in presence of CPT; chicken DT40 Tdp1-/-;hTDP1 cells + 20 nM CPT, ATP luminescence, 48 h; Potency, µM (series often up to 46.2 µM), actives largely listed as inhibitors; 420,000 compounds, 12% hits; AID 686979, 2013; note: nearly all actives have a fitted effect of over 55% in size
#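 Chicken DT40 Tdp1-/- cells complemented with human TDP1, 400 cells/well, exposed to compounds plus 20 nM camptothecin for at least 48 h at 37 C; viability read as ATP content by CellTiter-Glo luminescence.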
# TDP1 cell noCPT – qHTS for Inhibitors of human tyrosyl-DNA phosphodiesterase 1 (TDP1): qHTS in cells in absence of CPT | DT40 Tdp1-/- hTDP1 cells, no CPT, ATP luminescence, 48 h | Potency, µM (top dose mostly 46.2 µM), actives largely listed as inhibitors | 420,000 compounds, 15% hits; note: nearly all actives have a fitted effect of over 55% in size
#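 A cellular qHTS used chicken DT40 cells lacking endogenous Tdp1 but carrying stably transfected human TDP1. Compounds were applied without camptothecin, and cell growth kinetics were judged by ATP-dependent luminescence after ≥48 hr.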
# uPA surface inh – qHTS for Inhibitors of Cell Surface uPA Generation; 330,000 compounds, 0.31% hits; AID 540303, 2011; cell surface uPA generation assay, qHTS; Potency, µM (top dose mostly 38.3 µM), hits mostly inhibitors; active = well fitted inhibition curve with a large enough effect; inconclusive = small, poorly fitted or top-dose-only effect; inactive = no such curve, though single readings can be large or run the other way; tested in mouse RAW 264.7 cells; note: nearly all actives have a fitted effect of over 55% in size
# TDP1 block – qHTS Assay for Inhibitors of Tyrosyl-DNA Phosphodiesterase (TDP1); Tyrosyl-DNA phosphodiesterase 1 (Homo sapiens), Q9NUW8; recombinant TDP1, AlphaScreen DNA substrate cleavage; Potency, µM (doses to about 130 µM), usual class: inhibitors; 350,000 compounds, 0.28% hits; note: nearly all actives have a fitted effect of over 40% in size
# Target sequence (Q9NUW8 whole entry, looked up): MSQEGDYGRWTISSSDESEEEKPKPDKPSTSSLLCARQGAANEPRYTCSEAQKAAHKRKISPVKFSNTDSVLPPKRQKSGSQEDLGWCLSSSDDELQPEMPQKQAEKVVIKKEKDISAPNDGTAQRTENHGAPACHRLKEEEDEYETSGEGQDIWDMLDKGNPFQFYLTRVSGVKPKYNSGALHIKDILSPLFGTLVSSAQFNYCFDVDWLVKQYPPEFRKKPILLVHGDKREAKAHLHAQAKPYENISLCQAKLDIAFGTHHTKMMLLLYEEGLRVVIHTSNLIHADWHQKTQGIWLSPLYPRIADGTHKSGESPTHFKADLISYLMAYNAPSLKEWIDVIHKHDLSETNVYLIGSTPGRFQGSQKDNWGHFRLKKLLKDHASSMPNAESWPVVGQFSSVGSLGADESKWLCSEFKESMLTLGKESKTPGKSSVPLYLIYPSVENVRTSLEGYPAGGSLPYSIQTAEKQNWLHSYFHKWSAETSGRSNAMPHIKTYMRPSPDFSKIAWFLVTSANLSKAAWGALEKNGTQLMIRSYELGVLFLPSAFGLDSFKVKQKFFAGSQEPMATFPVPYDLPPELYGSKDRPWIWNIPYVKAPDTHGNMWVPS
#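 Recombinant E. coli-expressed Tdp1 (1 nM) preincubated with compound 15 min at RT, then 5'-biotin/3'-phosphotyrosine-FITC DNA substrate (15 nM) added for 5 min. AlphaScreen beads (10 ug/ml) added, 10 min RT; tyrosine-FITC cleavage read as signal loss.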
# miR-21 reporter – qHTS Assay for Modulators of miRNAs and/orActivators of miR-21 | HeLa miR-21 FLuc reporter, luciferase, 48 h | Potency, µM (top dose mostly 38.3 µM), usual class: activators | 340,000 tested, under 10 active | AID 2288, 2010;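 note: miR-21 action dims this reporter so a rising signal means less miR-21 action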
#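 Luminescence from a firefly luciferase reporter carrying a miR-21 binding site downstream, stably expressed under a CMV promoter in HeLa cells that make miR-21 endogenously, reports miRNA modulation after 48 h compound exposure up to approximately 40uM final.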
# Hits are given with their value; 0 = inactive; ? = inconclusive; - = no result shown. In the library only some 16% were active in any assay of this set; here they are far more common. Unless noted, calls come from the whole dose curve; as a rule, active = well fitted curve in the direction sought with a large enough effect; inconclusive = small, poorly fitted or top-dose-only effect, or another doubt; inactive = no such curve, though single readings can be large; an effect the other way counts as inactive or inconclusive.
SMILES,DT40 TDP1 CPT,TDP1 cell noCPT,uPA surface inh,TDP1 block,miR-21 reporter
CC12CCC3C(CCC4CC(=O)C(C(O)C(F)(F)F)CC43C)C1CCC2O (stereo unspecified),?,?,0,-,-
C=C1C[C@@H]2[C@H](CC[C@]3(C)C(=O)CC[C@@H]23)[C@@]2(C)C=CC(=O)C=C12,16µM,8.4µM,-,0,0
COc1cc(OC)cc(-c2sc3ccc(OC)cc3c2-c2ccc(OCCN3CCOCC3)cc2)c1,?,?,0,0,-
Nc1c([N+](=O)[O-])cc(F)c(N2CCNCC2)c1Br,?,?,0,0,0
COC(=O)C1=C(c2cccc(C#N)c2)C[C@@H]2CC[C@H]1N2C(=O)NC(C)C,0,0,0,0,-
Cc1ccc(Cl)cc1N1CCN(C(=O)c2cn(C)c(=O)c3c2c2ccccc2n3C)CC1,?,18µM,?,0,0
C#CCOc1cc(C2C3=C(COC3=O)Nc3cc4c(cc32)OCO4)ccc1OC (stereo unspecified),21µM,0,?,0,0
COC(=O)C1=C(c2ccc(-c3ccccc3)c(F)c2)C[C@@H]2CC[C@H]1N2C(=O)N1CCC(O)CC1,14.6µM,9.2µM,0,0,-
CCOC(=O)C(C)(CC)NC(=O)CSP(=S)(OCC)OCC (stereo unspecified),?,?,0,0,0
O=C1C=C2C=CC3C[C@@]2(O1)C1CCCCN31 (stereo partly specified),-,-,-,0,-
CC[C@@H]1CN2CCc3cc(OC)c(OC)cc3[C@@H]2C[C@@H]1C[C@H]1NCCc2cc(OC)c(OC)cc21,0,0.0335µM,-,0,-
NC(=O)C(c1ccccc1)(c1ccccc1)[C@@H]1CCN(CCc2ccc3c(c2)CCO3)C1,?,18.8µM,-,-,-
CCN(CC)C(=O)C(C)Oc1cccc2ccccc12 (stereo unspecified),-,-,-,0,-
O=C(NC(=S)Nc1cc([N+](=O)[O-])ccc1O)c1cccnc1,20.6µM,25.9µM,?,0,0
CC(=O)Oc1c2c(c(CC=C(C)C)c3c1C(=O)C1=CC4CC5C(C)(C)OC(C/C=C(\C)C(=O)O)(C4=O)[C@]15O3)OC(C)(CCC=C(C)C)C=C2 (stereo partly specified),0.82µM,0.92µM,-,0,-
Cc1c(CCC(=O)N2CCCCC2)c(=O)oc2cc3occ(C(C)(C)C)c3cc12,12µM,12µM,-,0,0
CNCC[C@H](Oc1cccc2ccccc12)c1cccs1,16.4µM,23.1µM,?,0,?
Clc1cccc(N2CCNCC2)n1,0,0,0,0,0
COC(=O)c1c(N)n(Cc2ccc(OC)cc2)c2nc3ccccc3nc12,?,16.4µM,0,0,0
Cc1cc(O)c2c(c1)OC(C)(C)C1=C2CC(C)CC1 (stereo unspecified),?,0,0,-,0
CC(C)[C@H](CN(N=O)[C@@H](Cc1ccccc1)CN(C)N=O)N(CCc1ccccc1)N=O,23µM,23µM,0,0,0
C[C@]12CCC3C(CC[C@H]4C[C@@H](O)CC[C@]34C)C1CC[C@@H]2OC(=O)[C@H](N)CCCCN (stereo partly specified),?,?,0,0,-
C[C@]12CC[C@H](O)C[C@H]1CC[C@@H]1[C@@H]2CC[C@]2(C)[C@@H](C3=CC(=O)OC3)CC[C@]12O,?,11.6µM,0,-,-
CC1(C)C(=O)C=C[C@@]2(C)C1CC(O)[C@]1(C)C2CC[C@@]2(C)C(c3ccoc3)OC(=O)C3O[C@]312 (stereo partly specified),13µM,11.6µM,-,0,-
CCCCCCCCCC(=O)O[C@H]1CC[C@H]2[C@@H]3CCC4=CC(=O)CC[C@@H]4[C@H]3CC[C@]12C,0,0,-,0,-
SMILES,DT40 TDP1 CPT,TDP1 cell noCPT,uPA surface inh,TDP1 block,miR-21 reporter
COC(=O)C1=C(c2ccccc2)C[C@@H]2CC[C@H]1N2C(=O)N1CCOCC1,?,?,0,-,-
Cn1c(O)c(C(=O)c2ccccc2F)c(=O)n(C)c1=O,0,0,0,0,0
CN(C)Cc1c[nH]c2cc([N+](=O)[O-])ccc12,0,0,0,-,-
O=C1c2ccccc2C(=O)N1SC1CCCCC1,3.66µM,3.66µM,0,0,0
CCn1cc2nc(SCc3cccc(C(F)(F)F)c3)n(Cc3ccc(OC)cc3)c(=O)c2n1,20.6µM,14.6µM,-,0,0
COc1cc([N+](=O)[O-])c2nc(C)ccc2c1[N+](=O)[O-],9.2µM,10.3µM,0,-,-
CO/C1=C\C(C)=C\[C@@H](C)[C@@H](O)[C@H](C)C/C(C)=C/C=C/[C@H](OC)[C@H]([C@@H](C)[C@@H](O)[C@H](C)[C@H]2C[C@@H](O)[C@H](C)[C@@H](C(C)C)O2)OC1=O,-,-,-,0,-
O=C(CSc1nc2ccccc2c(=O)n1-c1ccccc1)Nc1ccc2c(c1)CCC2,?,21µM,-,-,-
COC1C(O)C(C)OC(OC2CCC3(C)C(CCC4C3C(O)CC3(C)C(C5=CC(=O)OC5)CCC43O)C2)C1O (stereo unspecified),1.84µM,2.06µM,0,-,-
COc1cc([N+](=O)[O-])c2ncccc2c1[N+](=O)[O-],2.59µM,4.61µM,-,-,-
O=C(Oc1c(Cl)cc(Cl)c2ccccc12)N1CCCCC1,?,?,0,0,0
COC(=O)C1=C(c2ccc(F)cc2F)C[C@@H]2CC[C@H]1N2C(=O)NCc1ccc(C(F)(F)F)cc1,?,20.6µM,0,0,-
COc1cc2c(cc1O)CC1c3c(cc(O)c(OC)c3-2)CCN1C (stereo unspecified),0,0,0,0,0
COC(=O)/C(C)=C\CC12OC(C)(C)C3CC(C=C4C(=O)c5c(OC)c6c(c(CC=C(C)C)c5OC431)OC(C)(CCC=C(C)C)C=C6)C2=O (stereo unspecified),4.61µM,3.66µM,-,0,-
COC(=O)C1=C(c2cccc(C#N)c2)C[C@@H]2CC[C@H]1N2C(=O)N1CCC(C)CC1,16.4µM,23.1µM,0,0,-
CCOc1ccc(N2C(=O)NC(=O)/C(=C\c3ccc(N4CCCCC4)o3)C2=O)cc1,0,0,0,0,0
C=CCn1c(O)c(C(C)=NCCc2c[nH]c3ccccc23)c(=O)[nH]c1=O,0,0,0,0,0
CC(C)Oc1cc(-n2nc(C(C)(C)C)oc2=O)c(Cl)cc1Cl,-,-,-,0,-
COc1cc2c(cc1OC)-c1c(OC)c(OC)cc3c1[C@H](C2)N(C)CC3,?,16µM,?,0,0
[2H]C([2H])([2H])[C@H](N)Cc1ccccc1,0,0,-,-,-
COc1cc2cc(C(=O)N3CC(COS(C)(=O)=O)c4ccc(O)cc43)[nH]c2c(OC)c1OC (stereo unspecified),0,0,0,-,-
COC(=O)C1=C(c2ccc(-c3ccccc3)c(F)c2)C[C@@H]2CC[C@H]1N2C(=O)N1CCC(C)CC1,7.31µM,4.61µM,0,0,-
CC(=O)O[C@@H]1C[C@H]2C(C)(C)C(=O)C=C[C@]2(C)[C@H]2CC[C@@]3(C)[C@H](c4ccoc4)OC(=O)[C@H]4O[C@]43[C@@]21C,?,?,?,0,?
CC(C)(C#N)O[C@H]1OC(CO)C(O)C(O)C1O (stereo partly specified),0,0,-,0,-
CCCCn1c(=O)c(C(=O)NCc2ccco2)c(O)c2ccccc21,?,?,0,0,0
